Screening data as filed in PubChem.
Rows were chosen to be rich in hits. Some 1.8% of all compounds tested hit in one or more screens of this group.
PAD4 FP inh: PAD4 (human) enzyme inhibition; Q9UM07; recombinant PAD4, RCA probe fluorescence polarization; inhibition, % at 6.36 µM; 330,000 tested, 0.41% active; AID 485272;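 active means percent inhibition above a cutoff equal to the mean of all tested compounds plus 3 SD, cut at about 15% in these data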;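 further: 0% = PAD4 with RCA probe and DMSO and 100% = probe without PAD4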
PME-1 inh: PME-1 (human) inhibition; recombinant PME-1, FP-Rh probe fluorescence polarization; inhibition, % at 5.9 µM; 320,000 tested, 0.53% active;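 active means inhibition above the campaign mean of all compounds plus 3 SD, cut at about 26% in these data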;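 further: competitive labeling of PME-1 active site by serine hydrolase directed probe; 0% = PME-1 with DMSO and 100% = wells lacking PME-1 enzyme; inhibitors block probe labeling so polarization falls and inhibition rises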
Fam108B counter: Fam108B inhibition, counter-screen for RBBP9 inhibitors | inhibition, % at 9.51 µM | recombinant Fam108B, FP-Rh probe fluorescence polarization | 300,000 tested, 0.33% active;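 active means inhibition above the screen mean inhibition plus 3 SD, computed separately per campaign, cut at about 18% in these data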;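 further: inhibitors lower polarization as less probe binds the enzyme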
LYPLA1 counter: counter-screen for PME1 inhibitors: inhibitors of human LYPLA1. O75608. inhibition, % at 5.9 µM. recombinant LYPLA1, FP-Rh probe fluorescence polarization. 320,000 tested, 0.16% active;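 active means inhibition above the mean of all tested compounds plus 3 SD, set per campaign, cut at about 14% in these data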;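 further: inhibitors block serine hydrolase probe labeling of LYPLA1 so polarization falls; 0% = enzyme with DMSO and 100% = wells lacking LYPLA1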
GSTO1 inh: counter-screen for RBBP9 inhibitors: inhibitors of human GSTO1 | inhibition, % at 5.96 µM | P78417 | recombinant GSTO1, activity-based probe fluorescence polarization | 300,000 tested, 1.1% active | AID 1974;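 active means inhibition above the campaign mean inhibition plus 3 SD, cut at about 35% in these data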;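 further: 0% = GSTO1-1 with DMSO and 100% = wells lacking GSTO1-1 enzyme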
LYPLA2 inh: LYPLA2 (human) inhibition in PME1 counter-screen; O95372; recombinant LYPLA2, FP-Rh probe fluorescence polarization; inhibition, % at 5.9 µM; 320,000 tested, 0.38% active; AID 2177;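 active means inhibition above the screen-wide mean plus 3 SD, limit set per campaign, cut at about 26% in these data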;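 further: 0% = LYPLA2 with DMSO and 100% = wells lacking LYPLA2 enzyme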
Target sequence (O95372 whole entry, looked up): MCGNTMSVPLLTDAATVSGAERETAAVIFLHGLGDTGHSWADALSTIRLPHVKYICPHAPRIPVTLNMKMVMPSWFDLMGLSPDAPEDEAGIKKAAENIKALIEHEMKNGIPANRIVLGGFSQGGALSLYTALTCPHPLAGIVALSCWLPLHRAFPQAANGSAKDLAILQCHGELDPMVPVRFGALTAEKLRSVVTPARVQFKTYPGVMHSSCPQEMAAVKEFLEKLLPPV
Active calls of the source: *; / = no result shown.

SMILES | PAD4 FP inh | PME-1 inh | Fam108B counter | LYPLA1 counter | GSTO1 inh | LYPLA2 inh
CCCSc1nc(N)c(C#N)c(-c2ccc(C)cc2)c1C#N | 0 | 2 | -3 | 1 | 0 | 2
COC/C=C/C1=CC2=CC(=O)C(C)(OC(=O)c3cnc4ccccc4n3)C(=O)C2=CN1c1ccc(CO)cc1 (centres undefined) | 7 | 5 | 11 | 1 | 37* | 10
O=C(NNc1nc2c(F)cccc2s1)c1cc(=O)c2ccccc2o1 | -5 | 55* | 4 | 0 | 3 | 0
CC(C)(C)OC(=O)C[C@@H]1C/C=C\C[C@H](CC(=O)N(CCO)Cc2ccccc2)C(=O)N[C@H](Cc2ccccc2)COC1=O | -2 | / | / | / | / | /
Cc1ccnc(NS(=O)(=O)c2ccc(NC(=O)c3ccc([N+](=O)[O-])s3)cc2)n1 | -2 | 3 | 1 | 4 | 37* | 8
Cc1nnc(NC(=O)c2ccc(F)c(S(=O)(=O)N3CCCCC3)c2)s1 | -7 | 3 | -3 | -1 | -2 | -2
CC1Sc2ccc(S(=O)(=O)N3CCC(C(=O)N(C)Cc4ccco4)CC3)cc2NC1=O (centres undefined) | -11 | 5 | -6 | 1 | -4 | -2
CC(C)S(=O)(=O)c1csc(NC(=O)Nc2cccc([N+](=O)[O-])c2)c1Cl | -2 | 28* | -14 | -10 | -32 | -7
Cc1ccc(Cn2ccsc2=NC(=O)CCl)cc1 | 3 | 0 | -6 | 0 | 84* | 4
CCn1c(CCl)nc2cc(S(=O)(=O)N3CCOCC3)ccc21 | -1 | / | / | / | / | /
O=S(=O)(Nc1ccc(O)c2ccccc12)c1ccc(Br)cc1 | 19* | 4 | -1 | -4 | 61* | -1
S=C(Nc1ccc(Cl)cc1)Nc1cccc2cnccc12 | -2 | 3 | 2 | -3 | 38* | 10
COc1ccc(C2C(C(=O)/C=C/c3ccco3)=C(O)C(=O)N2CCN2CCOCC2)cc1 (centres undefined) | -3 | -8 | 3 | -3 | 12 | -1
CCc1ccc(NC(=O)Nc2cccs2)cc1 | -4 | 34* | 3 | -4 | 19 | 10
O=C(Nc1ccc(Oc2cccnc2)cc1)C1CCN(Cc2ccc(F)cc2)CC1 | -6 | -1 | -3 | -3 | 8 | -4
Cc1ccc(C(=O)CSc2nnc(COc3ccccc3)o2)cc1 | -1 | 1 | 7 | 1 | 37* | 3
CCCOc1ccc(/C(O)=C2/C(=O)C(=O)N(CCCn3ccnc3)C2c2cccnc2)cc1 (centres undefined) | -5 | 1 | 0 | -1 | 6 | 0
O=C1c2cc(F)ccc2-n2c1nc1ccccc1c2=O | -8 | 2 | 0 | -1 | 35* | -1
COc1ccc(NC(=O)CN(C)C(=O)c2sc3cc(Cl)ccc3c2Cl)cc1 | 3 | 7 | 2 | 0 | 1 | -1
CSc1ccccc1OCc1cc(C(=O)N2CCc3[nH]cnc3C2c2ccccn2)no1 (centres undefined) | -1 | 1 | 0 | -2 | 2 | -1
O=C(NC1CCc2ccccc21)c1cc(COc2ccc(F)cc2Cl)on1 (centres undefined) | 7 | 2 | 2 | 1 | -2 | 5
c1ccc(C2Nc3cccc4cccc(c34)N2)cc1 | 4 | 3 | 13 | -4 | 36* | 0
O=C(CCSc1ccc(Cl)cc1)c1ccco1 | 2 | 0 | -4 | 0 | -4 | 1
CCC(C)NC(=S)N(Cc1cc2cc(C)ccc2n2nnnc12)CC(C)(C)NC(C)C (centres undefined) | -1 | 3 | 10 | 2 | 0 | 6
CCOc1cc(CNc2ccc(N3CCCCC3)cc2)cc(Br)c1OCC(=O)NC(C)(C)C | 3 | -1 | -2 | -8 | 33 | -3
O=C1CC(c2ccc(O)c(O)c2)Oc2c1ccc(O)c2O (centres undefined) | 6 | -5 | 6 | -6 | 44* | -12
CC(C)(C)NC(=O)NC(=O)CN1CCN(c2cccc(Cl)c2)CC1 | -4 | 2 | 1 | 0 | -8 | 2
